Bioassay records from PubChem.
This is a sample that favours compounds with a hit; in the whole collection about 5.3% have one here.
ALR H2O2 inh = inhibitors of human ALR sulfhydryl oxidase, primary screen, biochemical, H2O2 detection, HRP-luminol luminescence, single point | FAD-linked sulfhydryl oxidase ALR (Homo sapiens), P55789 | purified ALR, DTT oxidation | inhibition, % (test concentration not listed) | 3.8% of 290,000 active | AID 485317, 2010;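 active = mean replicate inhibition above about 79%, with every replicate also reaching it, limit read from the data; inconclusive = only one of the two criteria met; inactive = mean below limit and not every replicate reaching it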
Target sequence (P55789 whole entry, looked up): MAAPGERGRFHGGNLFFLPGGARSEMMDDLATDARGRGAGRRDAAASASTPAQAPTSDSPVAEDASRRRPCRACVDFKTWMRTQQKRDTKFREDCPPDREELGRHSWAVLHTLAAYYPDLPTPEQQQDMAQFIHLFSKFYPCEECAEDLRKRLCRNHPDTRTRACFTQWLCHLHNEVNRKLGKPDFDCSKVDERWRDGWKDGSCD
SUMO Mot1 rescue = yeast Mot1-301 growth rescue at high temperature, primary screen, SUMOylation pathway inhibitor project, S. cerevisiae, ATP luminescence, 38.5C; S. cerevisiae Mot1-301 growth rescue; percent above DMSO median, 100 means doubled; 1% of 320,000 active; AID 2716, 2010; growth rescue, % at 18.8 µM;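 active = every valid replicate shows activation above 250% relative to neutral control wells; inactive = the rest, any valid replicate at or below 250%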;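 note: OY570 slx delta 5 strain wells were the positive control but not used for scaling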
PfM18AAP inh = PfM18AAP inhibitors, malaria aminopeptidase, primary screen, biochemical, QFRET, recombinant enzyme. inhibition, % at 7.35 µM. 1.2% of 290,000 active. M18 aspartyl aminopeptidase (Plasmodium falciparum 3D7). AID 1822, 2009. H-Glu-NHMec fluorogenic cleavage;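 active = inhibition above the campaign mean inhibition over all tested compounds plus 3 SD, cut at about 28% in these data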;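 note: 0% = plate median of test compound wells and 100% = 2 mM ZnCl2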
HIF activator = HIF pathway transcriptional activators, primary screen, cell-based, U2OS HRE-luciferase, luminescence. U2OS HRE-luciferase reporter; normalized: DMSO 0%, desferrioxamine 100%. activation, % at 7.5 µM (by protocol). 0.32% of 300,000 active. AID 1910, 2009;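 active = mean activation of at least 10% of the iron chelator positive control signal, with at least half of replicates also reaching 10%; inconclusive = mean and replicate majority disagree about reaching 10%; inactive = mean and most replicates under 10%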
Numbers without * were called inactive; u = inconclusive; x = not tested or not shown.

SMILES	ALR H2O2 inh	SUMO Mot1 rescue	PfM18AAP inh	HIF activator
COc1ccc(NC(C)=O)cc1C#N	x	x	-2	0
Nc1cc2ccncc2c2ccccc12	98*	34	2	4
COCCCNc1nc(-c2ccc(Cl)cc2)nc2ccccc12	0	16	2	-1
CCN(CC)c1ccc(/C=N/NC(=O)c2nnn(-c3nonc3N)c2C(C)C)c(O)c1	-10	-1	12	89*
COCCCNC(=S)Nc1ccc(C)cc1	37	3	1	1
COc1cccc(C(=O)SC2=NCCS2)c1	-4	44	3	327*
O=C(OCc1ccc(Cl)c(Cl)c1)c1ccc[nH]1	0	-2	1	3
O=C(O)c1ccccc1C(=O)N1CCN(Cc2ccc3c(c2)OCO3)CC1	x	x	29*	-1
FC(F)C(F)(F)C1=CC(c2ccccc2)=NCCN1	-3	1	-11	-1
CCc1cc(SC#N)cc(CC)c1NC(=O)CCl	99*	-3	-6	0
O=C(CSc1nnnn1-c1ccccc1)NCCCN1CCCC1=O	-9	-25	x	x
O=C(NNC(=O)c1ccccc1Cl)c1ccc(-n2cncn2)c([N+](=O)[O-])c1	-9	18	x	x
COc1ccc(CCNC(=O)c2nnn(CC(=O)Nc3c(C)cc(C)cc3C)c2N)cc1OC	-5	-11	-2	107*
Cc1ccc(Oc2nn[nH]n2)cc1	-4	22	-4	0
Cc1c(C)c2c(OCC(=O)N3CCC[C@H]3C(=O)O)cc3c(c2oc1=O)CCC(C)(C)O3	9	24	4	0
CCOc1ccc(CN(C)C(=O)CNC(=O)c2ccc(Br)o2)cc1OC	0	3	0	0
COc1cc(/C(C)=N\NC(=O)CSc2nc3ccccc3n2C)ccc1O	99*	-13	10	1
CCCCNC(=S)NNC(=O)c1ccoc1C	x	23	29*	0
Nc1ccc(N=Nc2ccccc2O)c(N)c1	83*	13	x	3
Cc1cc(Cn2nc(C(=O)NCc3cccc(Br)c3)cc2-c2ccccc2)on1	x	10	x	x
O=C1CSC(c2cccnc2)N1c1ccccc1 (configuration not stated)	96*	5	-16	0
C/C(=N\NC(=O)c1ccncc1)c1ccc(N(C)C)cc1	91*	-14	2	0
O=C(Nc1nnc(S(=O)(=O)N2CCOCC2)s1)c1ccccc1	99*	65	4	1
O=C1CCC(C(=O)N2CCCC(Nc3ccc(F)cc3)C2)=NN1 (configuration not stated)	82*	2	2	0
C/C(=N\NC(=O)c1ccccc1O)C1C(=O)c2ccccc2C1=O	98*	11	19	1
SMILES	ALR H2O2 inh	SUMO Mot1 rescue	PfM18AAP inh	HIF activator
COc1ccccc1N1C[C@@H]2C[C@@H](c3ccco3)N3CCC[C@@]23C1=O	-2	-1	0	0
CC(=O)Nc1ccc(NC(=O)C(C)OC(=O)COc2ccc(Nc3ccccc3)cc2)cc1 (configuration not stated)	99*	-2	x	x
COc1cc(/C=C/c2[nH]c(=O)[nH]c(=O)c2[N+](=O)[O-])cc(OC)c1O	95*	-8	21	-1
Nc1cc(=O)[nH]c(SCC(=O)Nc2ccc(Cl)c(Cl)c2)n1	-7	4	-12	0
Cc1nnc(NC(=O)CSc2nnc(C)c(=O)n2N)s1	-14	14	1	-1
Cc1ccc(C)c(NC(=S)N(CCN(C)C)C(C)c2ccccn2)c1 (configuration not stated)	-3	251	-1	0
CCCC(=O)Nc1cc2c3c(c1)C(C)C(=O)N3CCC2 (configuration not stated)	-67	-16	-3	0
COc1ccccc1C(c1c(N)n(C)c(=O)n(C)c1=O)C(C)[N+](=O)[O-] (configuration not stated)	x	27	13	0
CCc1ccc(NC(=O)C2CCN(S(=O)(=O)c3cccs3)CC2)cc1	-15	17	-1	-1
COC(=O)c1ccc([C@H](NC(=O)c2ccco2)[C@]2(C)C[C@H]2C2CCCCC2)cc1	-6	37	x	0
S=C(NCCN1CCOCC1)Nc1ccc(Nc2ccccc2)cc1	99*	-3	4	0
CSCC[C@H](NC(=O)N1CCn2c1nc1ccccc12)C(=O)NCc1ccco1	96*	19	4	0
Oc1ccc(/C=N/NC2=NCCCCC2)cc1	99*	-14	8	0
Cc1ccc(N(CC(O)Cn2nc(C)cc2C)S(=O)(=O)c2ccc3ccccc3c2)cc1 (configuration not stated)	-4	-17	0	0
CC(C)Sc1nc(C(F)(F)F)cc(=O)n1-c1ccccc1	-5	2	-1	-1
Fc1ccc(N/N=C(/c2ccccc2)c2ccccn2)cc1	99*	67	3	0
CCc1cc(-c2n[nH]c(=S)n2C(C)c2ccccc2)cs1 (configuration not stated)	94*	13	-2	0
NC(=O)c1ccc(NC(=O)CSC2=Nc3ccccc3C3CC=NN23)cc1 (configuration not stated)	99*	14	1	-2
O=[N+]([O-])/C(C(Cl)=C(Cl)Cl)=C(\Sc1ccccc1)N1CCCCC1	98*	-16	4	0
CS(=O)(=O)N(CC(=O)NCc1ccccn1)Cc1ccc(Cl)cc1	99*	-9	-4	0
Cc1cc(C)cc(-n2c(SCC(=O)NCc3ccc4c(c3)OCO4)nc3ccccc3c2=O)c1	0	-16	5	0
O=S1c2ccccc2Nc2ccccc21	87*	-7	x	2
COCCN(Cc1cn[nH]c1-c1ccc2cc(OC)ccc2c1)C(C)C	10	12	-13	-7
C=CCn1c(N2CCOCC2)nc2c1c(=O)[nH]c(=O)n2C	-3	x	-1	0
Cc1ccc(C(=O)CSc2nn3c(=O)c(C(C)(C)C)nnc3s2)cc1	98*	8	-11	0
Nc1ccccc1SCc1csc(-c2ccc(Cl)cc2)n1	98*	22	11	2
N=C1/C(=C\c2ccc(Br)o2)C(=O)N=C2SC(CC(=O)N3CCCCC3)=NN12	97*	19	5	0
S=C(Nc1ccc(Br)cc1)N1CCN(c2ccccn2)CC1	-10	198	-2	0
